Source: PubChem
Rows were chosen to be rich in hits. Some 21% of all compounds tested hit in one or more screens of this group.
NS1 function inh: inhibitors of influenza NS1 protein function. Potency, µM (titrated, usually from 46.1 µM), for inactives: top-dose activity, positive = more growth. hit rate 0.4% among 270,000. AID 2326; calls by dose curve; further: potency means the concentration at half of the fitted maximal effect; actives are rising curves; nearly all actives have a fitted effect of over 50% in size
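Recovery from NS1-induced slow growth read by OD600 in budding yeast switched to galactose assay medium (pH 6.0, -URA) at 1:100 dilution. Compound 23 nl per well; the matching strain lacking NS1 serves as control.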
Shiga inhibitor: Shiga toxin inhibition; Vero cells, Shiga toxin protein synthesis inhibition reporter; inhibition, % at 38.7 µM; hit rate 9.2% among 290,000; in the data active means inhibition mostly above about 28%, no sharp cut-off; inactive means mostly below about 43%; further: 0% is about no effect
Pf growth 96h: P. falciparum growth inhibition at 96 hour, primary screen for plastid delayed-death inhibitors; hit rate 6.9% among 320,000; Potency, µM (top dose mostly 28.7 µM), inactives show top-dose activity change, negative = inhibition, usual class: inhibitors; AID 504834; P. falciparum luciferase reporter growth, 96 h; further: potency means the concentration at half of the fitted maximal effect; on the % scale 0 is the no-effect control and ±100 the full control effect
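P. falciparum expressing integrated firefly luciferase, in erythrocytes at 2% hematocrit, 0.05% parasitemia, incubated with compounds 96 h at 37 C, 5% CO2. Growth inhibition read as loss of luminescence; two-generation exposure targets delayed-death apicoplast inhibitors.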
CHX counter: counter-screen for Shiga toxin inhibitors: cycloheximide protein synthesis inhibition. cell reporter, cycloheximide protein synthesis inhibition counterscreen. max response, %. AID 2314. hit rate 12% among 300,000; in the data active means max response mostly above about 13%, no sharp cut-off; inactive means mostly below about 14%; further: read at 38.3 µM for the half of the compounds with a filed dose; 0% is about no effect
Pf growth 48h: inhibits P. falciparum growth in the first generation, 48 h | P. falciparum luciferase growth in erythrocytes, 48 h | Potency, µM (top dose mostly 28.7 µM), for inactives: top-dose activity change, negative = inhibition, most hits filed as inhibitors | hit rate 5.9% among 310,000 | AID 504832; further: potency means the concentration at half of the fitted maximal effect; on the % scale 0 is the no-effect control and ±100 the full control effect
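Here the parasites carry a stable luciferase gene and grow inside erythrocytes in Albumax-based RPMI medium with compound for one erythrocytic cycle. Activity is scored as loss of luminescent signal.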
* = called active by the depositor. Unless noted, the call rests on the fitted dose curve; in most records, active means well fitted inhibition curve with a large enough effect; inconclusive means small, poorly fitted or top-dose-only effect, or another doubt; inactive means no such curve, though single readings can be large or run the other way.

CC(C)N1CCN(c2ccc(S(=O)(=O)N3CCOCC3)cn2)CC1 was read as NS1 function inh 12%, Shiga inhibitor 0, Pf growth 96h inconclusive, CHX counter -2 and Pf growth 48h 1%.
For Oc1ccc(-[n+]2c(-c3ccccc3)cc(-c3ccccc3)cc2-c2ccccc2)cc1 the results were Pf growth 96h 0.13µM* and Pf growth 48h 0.37µM*.
Screening O=C(NCC(=O)N(Cc1cccs1)C(C(=O)NC1CCCCC1)c1cccnc1)c1ccco1 (configuration not stated) returned NS1 function inh -6%, Shiga inhibitor 17, Pf growth 96h inconclusive, CHX counter -1 and Pf growth 48h 0%.
Screening N#Cc1ccccc1S(=O)(=O)N1CCN(CC(=O)NCC2(N3CCOCC3)CCCCC2)CC1 returned Pf growth 96h 10µM* and Pf growth 48h inconclusive.
Screening Cc1cccc(NC(=O)Nc2ccccn2)c1C returned NS1 function inh 0%, Shiga inhibitor 47, Pf growth 96h 79%, CHX counter 11 and Pf growth 48h 89%.
For CCCCn1c(/C=C/c2ccco2)nc2ccccc21 the results were NS1 function inh 19%, Shiga inhibitor -3, Pf growth 96h inconclusive, CHX counter 5 and Pf growth 48h 39%.
Screening O=[N+]([O-])c1ccc(NC2CCCC2)c2ccncc12 returned NS1 function inh -7%, Shiga inhibitor -3, Pf growth 96h -13%, CHX counter -5 and Pf growth 48h inconclusive.
For CCOc1ccccc1NC(=O)CSc1ccc(-c2sc(C)nc2C)nn1 the results were NS1 function inh -28%, Shiga inhibitor -3, Pf growth 96h 10µM*, CHX counter -1 and Pf growth 48h inconclusive.
COc1ccc(C(CC(=O)N2CCCC2)c2c(OC)cc(OC)c3c(-c4ccccc4)cc(=O)oc23)cc1 (configuration not stated) was read as NS1 function inh -9%, Shiga inhibitor -4, Pf growth 96h inconclusive, CHX counter 7 and Pf growth 48h 9.3µM*.
`O=C(Cc1ccccc1)NCC(=O)OCC(=O)c1ccc(Cl)cc1` gave NS1 function inh -1%, Shiga inhibitor -27, Pf growth 96h -23%, CHX counter -3 and Pf growth 48h 0%.
Cn1c2ccccc2c(=O)c2c(=O)n(C3CCCCCC3)c(C3CCCCC3)nc21 was read as NS1 function inh 6%, Shiga inhibitor -13, Pf growth 96h 10µM*, CHX counter -6 and Pf growth 48h 8.3µM*.
For O=C(NCCCN1CCOCC1)c1cc(-c2ccc(F)cc2)nc2ccccc12 the results were Pf growth 96h 6% and Pf growth 48h -15%.
For C[C@@]1([C@@H](NC(=O)c2cccs2)c2ccc(-c3ccccc3)cc2)C[C@H]1C1CCCCC1 the results were NS1 function inh 1%, Shiga inhibitor -7, Pf growth 96h 2.6µM*, CHX counter 1 and Pf growth 48h 1.9µM*.
CCn1ccnc1CN(C)C(=O)C1CCC(=O)N(Cc2cccc(C(F)(F)F)c2)C1 (configuration not stated) was read as NS1 function inh 23%, Shiga inhibitor -27, Pf growth 96h 1%, CHX counter 26 and Pf growth 48h 12%.
`COc1ccccc1NS(=O)(=O)c1cccc(C(=O)OCc2nc3ccccc3s2)c1` gave NS1 function inh 6%, Shiga inhibitor 76*, Pf growth 96h 59%, CHX counter 49* and Pf growth 48h 43%.
For COC(=O)C1CCN(Cc2ccc(OCCCN3CCN(c4ccc([N+](=O)[O-])cc4)CC3)cc2)CC1 the results were NS1 function inh -6%, Shiga inhibitor 20, Pf growth 96h 10µM*, CHX counter -2 and Pf growth 48h 2.3µM*.
`O=C(NCCC1=CCCCC1)C(=O)c1c[nH]c2ccccc12` gave NS1 function inh -9%, Shiga inhibitor 49*, Pf growth 96h -13%, CHX counter 26* and Pf growth 48h 44%.
For O=C(Nc1ccc(O)cc1)c1cc2ccccc2c(=O)s1 the results were NS1 function inh 2%, Shiga inhibitor 113*, Pf growth 96h 130%, CHX counter 56* and Pf growth 48h 120%.
